Values joined by “and” are separate entries in the source; they are usually repeats but may differ in a detail not shown here. Equal values may be shown once. Active and inactive are the calls of the source. Unless noted, no rule for the calls is given here.

Assay [1] is described as follows: liver-stage malaria parasite growth inhibition, primary screen, cell-based, HepG2, luciferase luminescence, HepG2 viability (AID 624349; in the data active = parasite load remaining mostly below about 12%, no sharp cut-off; inactive = mostly above about 10%;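 also: 100% = mean of DMSO negative control wells on the same plate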). Conditions: P. berghei liver stage in HepG2, luciferase luminescence, concentration not given here; parasite load remaining: stronger effect = lower value; viability: measured here: HepG2 viability without parasites.
A short description of assay [2]: Cy5 fluorescence interference with SSB-bound oligo, artefact control for HCV NS3 helicase inhibitor project, biochemical, NIH Clinical Collection, E. coli SSB (AID 743268).
The test system of assay [3] is Hepatitis C virus NS3 helicase. As to the kind of experiment: HCV NS3 helicase inhibitors, primary screen, biochemical, fluorescence polarization, NIH Clinical Collection (AID 743270). To be noted: NS3 helicase binding to Cy5-dT15 DNA, stronger effect = higher value, concentration not given here.
Assay [4] has as its target Single-stranded DNA-binding protein (Escherichia coli (strain K12)) (UniProt P0AGE0). The assay can be described thus: E. coli SSB displacement from DNA, counter-screen for HCV NS3 helicase inhibitor project, biochemical, fluorescence polarization, NIH Clinical Collection (AID 743271; in the data active = inhibition above about 28%). To be noted: stronger effect = higher value, concentration not given here.
Assay [5] in a line: fluorescence interference in NS3h assay format, artefact control for HCV NS3 helicase inhibitor project, biochemical, NIH Clinical Collection (AID 743272).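 Also: HCV NS3 helicase with a Cy5 labelled single stranded DNA probe.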 Conditions: fluorescence interference counterscreen, stronger effect = lower value.
Assay [6] deals with Neuropilin-2 / VEGF-C interaction (human). As to the kind of experiment: inhibitors of NRP2–VEGF-C binding, biochemical, microplate binding format, z-score (AID 743281). To be noted: microplate NRP2/VEGF-C binding assay; stronger effect = lower value.
Assay [7] in a line: modulation of C. elegans fzo-1 (AID 1259413).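 Also: fzo-1 mutant C. elegans worms in liquid wells.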 Conditions: C. elegans fzo-1 modulator screen, mean read-out; stronger effect = higher value.
A short description of assay [8]: sensitizers of A549 cells to miR-34 induction, primary screen, imaging, A549 dox-inducible miR-34, nuclei and caspase counts (AID 1347080;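 active = compounds whose cell count with miR-34 switched on is under 0.7 times the count with it off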). To be noted: A549 miR-34 inducible, Hoechst nuclei count, 48 h.
A short description of assay [9]: viability rescue of complex I mutant cybrids, primary screen, cell-based, galactose medium, ATP luminescence (AID 1645843;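 active = z-score of at least 1.8 in each of two replicates, scored against plate mean and spread of sample wells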;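 also: positive z means more ATP and so rescue of galactose-driven cybrid death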). Conditions: complex I mutant cybrid cells, 72 h, stronger effect = higher value.
The test system of the next assay is F380Y. The assay can be described thus: modulators of BK channel variants, profiling panel, selectivity assay, cell-based, U2OS BacMam, thallium flux, beta subunits (AID 1259406;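 active = thallium flux through the channel raised or lowered by more than 3 SD from vehicle-only wells, actives on both sides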;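 also: initial slope of Thallos dye fluorescence rise after thallium is added; log ratio against the mean of 0.3% DMSO vehicle wells on the same plate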). Conditions: at 30 µM.
The subject of another assay is F380Y/beta2Delta. Described as above. To be noted: at 30 µM.
For assay [10], the target named is Calcium-activated potassium channel subunit alpha-1 (Homo sapiens) + Leucine-rich repeat-containing protein 26 (Homo sapiens) (UniProt Q12791+Q2I0M4). The assay is described as above. Conditions: F380Y/Slo1WT/gamma1, at 30 µM.
Sequence of Calcium-activated potassium channel subunit alpha-1 (Homo sapiens) + Leucine-rich repeat-containing protein 26 (Homo sapiens) (Q2I0M4 whole entry, looked up, one chain of several): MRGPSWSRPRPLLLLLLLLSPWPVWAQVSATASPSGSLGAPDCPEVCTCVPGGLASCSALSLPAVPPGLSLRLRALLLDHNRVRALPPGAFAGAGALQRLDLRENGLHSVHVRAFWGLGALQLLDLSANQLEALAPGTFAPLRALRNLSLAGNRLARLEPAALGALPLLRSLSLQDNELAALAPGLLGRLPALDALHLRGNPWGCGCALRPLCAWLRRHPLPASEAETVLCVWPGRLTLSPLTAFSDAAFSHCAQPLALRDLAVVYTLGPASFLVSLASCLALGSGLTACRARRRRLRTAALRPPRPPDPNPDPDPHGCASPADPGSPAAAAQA
For a further assay, the system named is R275C. The assay is described as above. Conditions: at 30 µM.
The test system of another assay is R275C/beta1. The assay is described as above. Conditions: at 30 µM.
For another assay, the system named is R275C/beta2Delta. Described as above. Conditions: at 30 µM.
Another assay has as its system F380Y/beta1. The assay is described as above. Conditions: at 30 µM.
A further assay relates to F380Y/beta4. The description is as above. To be noted: at 30 µM.
For the next assay, the system named is R275C/beta4. The description is as above. Conditions: at 30 µM.
A further assay relates to R275C/Slo1WT/beta2. The assay is described as above. To be noted: at 30 µM.
A short description of assay [11]: differential killing of epithelial or mesenchymal cells, primary screen, imaging, PC-3E GFP, TEM4-18 mCherry, co-culture (AID 1345086;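 active = compounds killing one labelled cell type while sparing the other, by normalised counts and ratio limits, not self-fluorescent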;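 also: cells exposed to compound for 72 h before imaging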;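 as to red/green cell ratio (normalised): normalised mesenchymal count divided by normalised epithelial count so high means epithelial killing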). To be noted: imaging cell counts, at 1 µM.
[12] abbreviates: stronger effect = lower value, cell number ratio, induced over uninduced.
Where [13] appears, read: measured here: relative caspase fold change +Dox/-Dox.
Setting [14] is: measured here: total cells with miR-34 induction, stronger effect = lower value.
Setting [15] is: measured here: total cells without miR-34 induction.

Regarding `CC(=O)NCCCCCCNC(C)=O`, the parasite load remaining in [1] is 100% (inactive). Moreover, the viability in assay [1] was found to be 66.5%. Moreover, the fluorescence ratio in assay [2] is 1.01 (inactive); in assay [5], 0.97 (inactive). For the same molecule, the inhibition is -1.19% (inactive) in [3] and -3.18% (inactive) in assay [4]. Also, the z-score was -0.47 (inactive) in assay [6] and 0.325 (inactive) in [9]. The mean signal in assay [7] is 268 (inactive). Further, the fold change in [8] (setting [12]) is 0.955 (inactive); in assay [8] (setting [13]), 1.58. For the same molecule, the cell count is 9330 in assay [8] (setting [14]) and 9770 in assay [8] (setting [15]). Besides, the log fold change Tl+ flux with F380Y was 0.015 (inactive); in the assay with F380Y/beta2Delta it was -0.0186 (inactive); in [10], 0.0164 (inactive); in the assay with R275C, 0.0387 (inactive); in the assay with R275C/beta1 it was 0.0269 (inactive); in the assay on R275C/beta2Delta, -0.0786 (inactive).

For `O=C1N=C(O)CN1N=Cc1ccc(-c2ccc([N+](=O)[O-])cc2)o1`, the parasite load remaining in assay [1] is 10.7% (inactive). Besides, the viability in assay [1] was found to be 83.3%. For the same molecule, the fluorescence ratio was 1.04 (inactive) in [2] and 0.97 (inactive) in assay [5]. The values for the inhibition in assay [3] and in [4] were 0.45% (inactive) and 7.91% (inactive), respectively. The fold change was 0.951 (inactive) in [8] (setting [12]) and 1.68 in assay [8] (setting [13]). Moreover, the cell count was 7170 in assay [8] (setting [14]) and 7540 in assay [8] (setting [15]). The z-score in assay [9] was -0.1 (inactive). Also, the log fold change Tl+ flux with F380Y was 0.0284 (inactive); in the assay on F380Y/beta1, 0.16 (active); in the assay with F380Y/beta2Delta, 0.0246 (inactive); in the assay on F380Y/beta4, -0.0396 (inactive); in assay [10] it was 0.0789 (inactive); in the assay with R275C, 0.0615 (inactive). Also, the log fold change Tl+ flux is 0.0553 (inactive) in the assay on R275C/beta1, 0.0141 (inactive) with R275C/beta2Delta, 0.0532 (inactive) in the assay on R275C/beta4 and 0.0367 (inactive) in the assay on R275C/Slo1WT/beta2.

For `CO[C@H]1O[C@@H]2O[C@@]3(C)CC[C@H]4[C@H](C)CC[C@@H]([C@H]1C)[C@@]24OO3`, the parasite load remaining in assay [1] was 32% (inactive). Also, the viability in [1] worked out at 66.6%. Moreover, the fluorescence ratio in assay [2] was 1.02 (inactive); in [5], 1 (inactive). For the same molecule, the inhibition is -1.97% (inactive) in [3] and -3.54% (inactive) in assay [4]. The z-score in [6] was -0.742 (inactive). The mean signal in assay [7] was 291 (inactive). Moreover, the log fold change Tl+ flux in the assay with F380Y is -0.0298 (inactive); in the assay with F380Y/beta2Delta it was -0.0746 (active); in assay [10], -0.00699 (inactive); in the assay with R275C, 0.0256 (inactive); with R275C/beta1, -0.0131 (inactive); in the assay with R275C/beta2Delta, -0.00466 (inactive).

`O=C1CN(N=Cc2ccc([N+](=O)[O-])o2)C(=O)N1`: in assay [1], the parasite load remaining is 0.39% (inactive). In addition, the viability in [1] amounted to 54.9%. Also, the fluorescence ratio in [2] and in assay [5] was 1 (inactive) each time. The inhibition in assay [3] is -3.18% (inactive); in [4] it was -0.48% (inactive). In addition, the fold change is 0.912 (inactive) in assay [8] (setting [12]) and 2 in assay [8] (setting [13]). Besides, the results for the cell count in assay [8] (setting [14]) and in assay [8] (setting [15]) were 9510 and 10400, respectively. Further, the z-score in assay [9] was -1.36 (inactive). Further, the log fold change Tl+ flux in the assay on F380Y was -0.0264 (inactive); in the assay with F380Y/beta1 it was -0.025 (inactive); with F380Y/beta2Delta, -0.0429 (inactive); with F380Y/beta4, -0.00406 (inactive); in [10], 0.0181 (inactive); in the assay on R275C, 0.0135 (inactive). Also, the log fold change Tl+ flux was -0.0666 (inactive) with R275C/beta1, 0.0336 (inactive) in the assay on R275C/beta2Delta, -0.0417 (inactive) in the assay with R275C/beta4 and -0.117 (active) with R275C/Slo1WT/beta2.

For the molecule `CC/C(=C(/c1ccccc1)c1ccc(OCCN(C)C)cc1)c1ccccc1`, the mean signal in assay [7] is 234 (inactive).

For the molecule `CO[C@H]1C=CO[C@@]2(C)Oc3c(C)c(O)c4c(O)c(c5c(nc6cc(C)ccn65)c4c3C2=O)NC(=O)C(C)=CC=C[C@H](C)[C@H](O)[C@@H](C)[C@@H](O)[C@@H](C)[C@H](OC(C)=O)[C@@H]1C`, the parasite load remaining in assay [1] was 97.9% (inactive). Besides, the viability in assay [1] was 78.8%. For the same molecule, the fluorescence ratio was 0.98 (inactive) in assay [2] and 1.01 (inactive) in [5]. The inhibition is 1.19% (inactive) in assay [3] and 1.44% (inactive) in assay [4]. Moreover, the log fold change Tl+ flux was -0.487 (active) in the assay with F380Y; -0.224 (active) in the assay with F380Y/beta1; -0.411 (active) in the assay with F380Y/beta2Delta; -0.508 (active) in the assay with F380Y/beta4; -0.124 (active) in assay [10]; -0.242 (active) in the assay with R275C. In addition, the log fold change Tl+ flux with R275C/beta1 was 0.0122 (inactive); in the assay with R275C/beta2Delta it was -0.0244 (inactive); with R275C/beta4 it was -0.0127 (inactive); in the assay with R275C/Slo1WT/beta2, -0.00936 (inactive).

Regarding `CC(C)N=c1cc2n(-c3ccc(Cl)cc3)c3ccccc3nc-2cc1Nc1ccc(Cl)cc1`, the fluorescence ratio in assay [2] is 0.94 (inactive); in assay [5] it was 0.96 (inactive). The inhibition in assay [3] is 8.52% (inactive); in assay [4] it was 6.69% (inactive). The z-score in assay [6] was 1.38 (inactive); in assay [9], -1.15 (inactive). Besides, the mean signal in assay [7] is 220 (inactive). Further, the red/green cell ratio (normalised) in assay [11] (actives lie on both sides, counts scaled to control wells, 1 = unselective) was 0.91 (inactive). Moreover, the values for the normalised cell number in assay [11] (measured here: epithelial PC-3E GFP cell survival) and in assay [11] (measured here: mesenchymal TEM4-18 mCherry cell survival) were 0.92 and 0.84, respectively.

In the case of `Nc1nc2ccc(Cl)cc2c2nc(-c3ccco3)nn12`, the parasite load remaining in assay [1] is 21.2% (inactive). The molecule also registered a viability in assay [1] of 75.1%. Besides, the fluorescence ratio in assay [2] and in [5] was 0.95 (inactive) in each case. In addition, the inhibition in assay [3] was -2.77% (inactive); in assay [4] it was -6.26% (inactive). For the same molecule, the z-score in assay [6] is 0.671 (inactive); in assay [9] it was 0.585 (inactive) and 0.89 (inactive) and -0.13 (inactive). Besides, the mean signal in assay [7] is 260 (inactive). Also, the fold change in [8] (setting [12]) was 1.05 (inactive) and 0.991 (inactive) and 1.02 (inactive); in assay [8] (setting [13]), 0.947 and 1.47 and 1. The cell count was 7130 and 7040 and 7980 in [8] (setting [14]); 6800 and 7110 and 7830 in assay [8] (setting [15]).

With `CC(=O)OCC(=O)[C@@]1(O)CC[C@H]2[C@@H]3CCC4=CC(=O)CCC4(C)[C@H]3C(=O)CC21C` (stereo partly specified), in [7], the mean signal was 237 (inactive).

Regarding `CC(=O)SCC(Cc1ccccc1)C(=O)NCC(=O)OCc1ccccc1` (stereo unspecified), the fluorescence ratio in [2] is 0.96 (inactive); in assay [5] it was 0.86 (inactive). The results for the inhibition in [3] and in assay [4] were 3.56% (inactive) and 2.21% (inactive), respectively. In addition, the z-score in assay [6] was -0.263 (inactive); in assay [9], 0.9 (inactive) and 0.57 (inactive). For the same molecule, the mean signal in [7] is 251 (inactive).

In the case of `CC[C@@H]1C(=O)OC[C@@H]1Cc1cncn1C`, the fluorescence ratio in assay [2] is 0.93 (inactive); in [5], 0.86 (inactive). In addition, the values for the inhibition in assay [3] and in [4] were -5.94% (inactive) and 1.44% (inactive), respectively. The z-score in assay [6] was -0.47 (inactive). For the same molecule, the mean signal in [7] is 280 (inactive).

Regarding `C[C@H]1O[C@@H](O[C@H]2[C@@H](O)C[C@H](O[C@H]3[C@@H](O)C[C@H](O[C@H]4CCC5(C)[C@H](CC[C@@H]6[C@@H]5C[C@@H](O)C5(C)C(C7=CC(=O)OC7)CCC65O)C4)O[C@@H]3C)O[C@@H]2C)C[C@H](O)[C@@H]1O` (stereo partly specified), the mean signal in [7] is 250 (inactive).

`CO[C@H]1C=CO[C@@]2(C)Oc3c(C)c(O)c4c(O)c(c5c(c4c3C2=O)NC2(CCN(CC(C)C)CC2)N=5)=NC(=O)/C(C)=C\C=C/[C@H](C)[C@H](O)[C@@H](C)[C@@H](O)[C@@H](C)[C@H](OC(C)=O)[C@@H]1C`: the mean signal in [7] is 242 (inactive).

The record behind these values is PubChem BioAssay.
